# Spn PMK inh – blocks S. pneumoniae phosphomevalonate kinase | 65,000 compounds, 0.49% hits | purified PMK, PK/LDH-coupled NADH absorbance 340 nm | AID 539 | inhibition, % at 10 µM;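 active means top-ranked compounds by inhibition in the single 10 µM screen, taking a fixed number of the strongest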
# A340 absorber – absorbance at 340 nm; fold change at 10 µM; 65,000 tested, under 10 active; AID 708; compound absorbance at 340 nm, fold over control;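 active means at 10 µM dose, initial 340 nm absorbance at least 2 fold that of control wells; inactive means change under 2 fold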;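 further: initial absorbance extrapolated from kinetic A340 decline of NADH oxidation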
# DPM-DC inhibit – inhibitors of Streptococcus pneumoniae diphosphomevalonate decarboxylase. purified DPM-DC, PK/LDH coupled NADH fluorescence. calls only at 10 µM. 65,000 compounds, 0.49% hits. AID 556;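 active means the 320 compounds with the highest percent inhibition in the single-dose primary screen, excluding strongly autofluorescent ones, cut at about 32% in these data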;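 further: kinetic rate of NADH fluorescence loss reporting ADP formed by the decarboxylase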
# Spn MK inh – inhibitors of Streptococcus pneumoniae mevalonate kinase | purified MK, PK/LDH-coupled NADH absorbance 340 nm | inhibition, % at 10 µM | 65,000 compounds, 0.48% hits | AID 555;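 active means ranked among the strongest by inhibition in the single 10 µM screen, a fixed top-ranked set picked for dose follow-up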
# NADH enzymes – inhibitors of enzymes used to reach an NAD/NADH endpoint; coupled PK/LDH NADH assays, four targets; 65,000 compounds, 0.02% hits; AID 774; IC50, µM (top dose mostly 10 µM);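 active means single-dose screening hits from any of four coupled enzyme assays that gave an IC50 when retested across doses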;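 further: the DPM-DC format reads NADH fluorescence rather than 340 nm absorbance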
# Autofluor 339 – intrinsic fluorescence of library compounds, ex339/em460 – biochemical, MLSMR library, data from DPM-DC assay, artefact control, profiling panel | compound autofluorescence, ex339/em460 nm, NADH buffer; active compounds read high; 1 = no-compound wells, NADH background | fluorescence fold increase at 10 µM | 65,000 compounds, 5.5% hits;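 active means at 10 µM, mean starting fluorescence two-fold or more over control wells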;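 further: signal is the first read of a kinetic run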
# A number is an active result; i = inactive; nt = not tested or not shown; + = active, no number. The list is not random: actives were taken first. Their share in the collection is about 6.8%.
SMILES,Spn PMK inh,A340 absorber,DPM-DC inhibit,Spn MK inh,NADH enzymes,Autofluor 339
COc1ccc(S(=O)(=O)NC(CC(=O)NCCc2ccc(OC)c(OC)c2)c2ccco2)cc1 (stereo not drawn),i,i,i,i,i,i
Cc1cc(C)c2c(N)c(C(=O)N3CCCCCC3)sc2n1,i,i,i,i,i,2.16
Cc1[nH]nc2c1C1(CCC3(CC1)OCCO3)C(C#N)=C(N)O2,i,i,i,i,i,i
CCOC(=O)c1ccc(NC(=O)N(CC)CC)cc1,i,i,i,i,i,i
N#Cc1nc(-c2ccc(OCc3ccccc3)cc2)oc1NCCCn1ccnc1,i,i,nt,i,i,3.95
O=C(OCCN1C(=O)c2ccccc2C1=O)C1CCN(S(=O)(=O)c2cccs2)CC1,i,i,i,i,i,i
N#Cc1c(-c2ccccc2)cc(-c2ccco2)c(C#N)c1N,i,i,nt,i,i,2.3
N=c1c(C(=O)NCc2ccc3c(c2)OCO3)cc2c(=O)n3ccccc3nc2n1Cc1cccnc1,i,i,i,i,i,i
O=C1NC2CCCCC2NC1CC(=O)N1CCN(c2ccccc2)CC1 (stereo not drawn),i,i,i,i,i,i
CCOCCCn1cnc2c(c1=O)c1nc3ccccc3nc1n2-c1ccccc1,i,i,i,i,i,2.97
COc1ccc2[nH]c3c(NCCN(C(C)C)C(C)C)ncnc3c2c1,i,i,nt,i,i,3.7
Cc1cccc(CN2CCN(c3ccccn3)CC2)c1,i,i,i,48.0,i,i
Cc1cccc(-c2c3c(=O)n(C)c(=O)n(C)c3cn2-c2ccc(O)cc2)c1,i,i,i,i,i,2.1
CCOC(=O)c1cnn(-c2cc(C)c3ccccc3n2)c1N,i,i,i,i,i,i
O=C(NC1CCCCC1)N(CCN1CCCC1)Cc1cc2cc3c(cc2[nH]c1=O)OCCO3,i,i,+,i,i,3.6
CCOC(=O)c1c(COc2ccccc2)oc2ccc(O)cc12,i,i,i,i,i,i
CCc1c(C)c2ccc(OCC(=O)OC(C)C)c(C)c2oc1=O,i,i,nt,i,i,3.6
O=C(CN1C(=O)C2(OCCO2)c2ccccc21)c1ccc(Br)cc1,i,i,i,i,i,i
COc1ccc(CCN(Cc2cc3cc4c(cc3[nH]c2=O)OCO4)C(C)=O)cc1OC,i,i,i,i,i,2.66
CCOC(=O)C1CCCN(c2ncnc3c2cnn3-c2cccc(C)c2)C1 (stereo not drawn),i,i,i,i,i,i
CCOC(=O)C1C(=O)NC(N2CCCCC2)=NC1c1ccco1 (stereo not drawn),i,i,i,i,i,i
CCN(CC)CCCN1C(=O)C(=O)/C(=C(/O)c2ccccc2)C1c1ccccn1 (stereo not drawn),i,i,i,i,i,i
Nc1cc(S(=O)(=O)C(F)(F)F)ccc1C(=O)O,i,i,i,i,i,i
Cc1cc(C)cc(Nc2ccc(C(=O)O)cc2N)c1,i,i,i,i,i,2.9
CCOC(=O)N1CCN(c2c(-c3ccc(C)cc3)c(=O)c2=O)CC1,i,i,i,i,i,i
SMILES,Spn PMK inh,A340 absorber,DPM-DC inhibit,Spn MK inh,NADH enzymes,Autofluor 339
COC(=O)Cn1ncn2c(cc3oc(C)cc32)c1=O,i,i,i,i,i,i
CCCC1Cc2nc(N3CCCCC3)c(C#N)cc2CO1 (stereo not drawn),i,i,nt,i,i,3.6
Cc1cccc(NC(=O)c2cnc3sccn3c2=O)c1,i,i,i,i,i,i
COc1cc2c(cc1OC)-c1cc(OCCN3CCOCC3)nc(=O)n1CC2,i,i,nt,i,i,3.9
Cc1onc(-c2c(F)cccc2Cl)c1C(=O)Nc1cccc2nsnc12,i,i,i,i,i,3
O=C(NC1CCCCC1)N(Cc1cc2cc3c(cc2[nH]c1=O)OCCO3)CC1CCCO1 (stereo not drawn),i,i,nt,i,i,4.5
Cc1ccc2c(c1)c1c3n2CCN(C(=O)Cn2c(-c4ccccc4)noc2=O)C3CCC1 (stereo not drawn),i,i,i,i,i,3.2
NC(=O)c1ccccc1NS(=O)(=O)Cc1ccc(Cl)cc1,i,i,nt,i,i,3.9
CCn1c(COc2ccccc2C)nnc1SCC(=O)N1CCCCC1,27.0,i,i,i,i,i
CCOC(=O)c1ccc2ncc(C(=O)OCC)c(NCc3ccco3)c2c1,i,i,nt,i,i,3.8
COc1ccc(-n2c(O)c(/C=N/n3cnnc3)c3ccccc3c2=O)cc1,i,i,nt,i,i,2.1
COc1ccc2cc(C#N)c(N3CCN(Cc4nnnn4CCC(C)C)CC3)nc2c1,i,i,i,i,i,i
O=C(O)c1ccc(S(=O)(=O)NC2CCCc3ccccc32)cc1 (stereo not drawn),i,i,i,i,i,i
N#Cc1c(N)nc2c(c1-c1ccncc1)CCCCCC2,i,i,i,i,i,2.1
COc1cc2c(cc1OC)/C(=C/C(=O)N1CCOCC1)NC(C)(C)C2,i,i,+,i,i,2.5
Cc1cc(NC(=O)c2cnn3c(C(F)F)cc(-c4ccccc4)nc23)no1,i,i,i,i,i,i
CN(C)/C=C1/Sc2ccccc2C1=O,i,i,i,i,i,i
Cc1ccc2nc(NC(=O)c3cccs3)sc2c1,i,i,i,i,i,i
COc1ccccc1Oc1c(C)oc2c(CN3CCN(CCO)CC3)c(O)ccc2c1=O,i,i,nt,i,i,3.95
CCc1nnc2sc(-c3ccc(NC(=O)CSc4ccc(Cl)cc4)cc3)nn12,i,i,+,i,i,3
COC(=O)c1c(C(=O)OC)n(CCCN)c2ccc(C)cc12,i,i,nt,i,i,2.4
CCN(C#N)c1nc(N(C)C)nc(N(C)C)n1,i,i,i,i,i,i
O=C(CN1CCN(C2CCCCC2)CC1)NCCC1=CCCCC1,i,i,i,61.0,i,i
CCOC(=O)C1CCCN(C(=O)CCC(=O)Nc2ccc3nc(N4CCOCC4)cc(C)c3c2)C1 (stereo not drawn),i,i,nt,i,i,4.7
Cc1nc2c(c(=O)n1CC1CCCO1)c1nc3ccccc3nc1n2CCC(C)C (stereo not drawn),i,i,nt,i,i,2.3
CCn1c(=N)c(C(N)=O)cc2c(=O)n3cccc(C)c3nc21,i,i,nt,i,i,i
COC(=O)CSc1nc2cc(C)cc(C)c2cc1C#N,i,i,i,i,i,i
CCC(C)NC(=O)CSC1=Nc2ccccc2C2=NC(CC(=O)NCc3ccccc3)C(=O)N12 (stereo not drawn),i,i,i,i,i,2.1
Cc1cc(=O)oc2c(CN3CCN(C)CC3)c(O)c(Cl)cc12,i,i,nt,i,i,2.5
CC(C)n1cc(/C=C(\C#N)S(=O)(=O)c2ccccc2)c2ccccc21,i,i,i,i,i,i
